Laboratory results taken from PubChem BioAssay AID434926 (Sanford-Burnham Center for Chemical Genomics, 2010).
The list shows a part of the results. The source made the active and inactive calls.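 How the source made its calls: active means at least twofold enzyme activation in any of six single-dose repeats, which the averaged readout prints as negative percent; inactive means the rest.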

These compounds were tested against Intestinal-type alkaline phosphatase (Homo sapiens) (UniProt P09923) (assay: enhancement of intestinal alkaline phosphatase activity – biochemical, luminescence, single concentration, uHTS hits, confirmation (AID 434926)). Conditions: purified IAP, CDP-Star luminescence, 30 min; at 8.3 µM; active compounds read low.
Intestinal-type alkaline phosphatase (Homo sapiens), sequence (P09923 whole entry, looked up): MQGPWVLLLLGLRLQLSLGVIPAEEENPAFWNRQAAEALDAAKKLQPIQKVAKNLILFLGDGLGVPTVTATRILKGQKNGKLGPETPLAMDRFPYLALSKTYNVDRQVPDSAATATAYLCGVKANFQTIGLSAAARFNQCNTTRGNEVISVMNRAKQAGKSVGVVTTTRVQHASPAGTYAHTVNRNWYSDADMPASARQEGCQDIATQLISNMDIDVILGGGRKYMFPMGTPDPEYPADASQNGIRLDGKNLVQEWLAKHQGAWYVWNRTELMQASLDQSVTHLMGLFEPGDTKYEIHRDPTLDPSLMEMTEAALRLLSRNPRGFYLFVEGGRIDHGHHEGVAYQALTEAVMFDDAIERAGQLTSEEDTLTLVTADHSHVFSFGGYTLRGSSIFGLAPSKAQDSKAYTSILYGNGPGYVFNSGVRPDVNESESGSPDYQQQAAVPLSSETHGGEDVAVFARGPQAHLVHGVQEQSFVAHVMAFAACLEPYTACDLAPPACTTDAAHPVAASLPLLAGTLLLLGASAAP

Row | Structure (SMILES) | activation (%Activity, negative = activation)
1 | OC1CN=C2Sc3ccccc3N2C1 (stereo not given) | -100% (active)
2 | Cc1ccc(NC(=O)c2cc(-c3ccccc3O)n[nH]2)cc1C | -1.54% (inactive)
3 | c1ccc2[nH]c(-c3nc4ccccc4[nH]3)nc2c1 | 10.7% (inactive)
4 | COc1cc(NC(=O)COC(=O)c2cnc(C)cn2)c(C)cc1[N+](=O)[O-] | 6.98% (inactive)
5 | COc1cc(NC(=O)NCC2CCN(Cc3ccc(C)cc3)CC2)cc(OC)c1OC | -1.35% (inactive)
6 | COc1ccc(C2=Nc3cc(C)ccc3OC2)cc1 | 58.3% (inactive)
7 | OC(c1nc2ccc(F)cc2[nH]1)C(O)c1nc2ccc(F)cc2[nH]1 (stereo not given) | 24.7% (inactive)
8 | Cc1ccc2c(c1)nnc1nnc(SCC(=O)O)n12 | 33.9% (inactive)
9 | Cn1c(=O)c2sccc2n(Cc2ccc(Br)cc2)c1=O | 6.79% (inactive)
10 | CC(C)(C)OC(=O)NCCCCCNC(=O)c1[nH]cnc1C(=O)Nc1nccs1 | -6.96% (inactive)
11 | COc1c(O)cc2oc(-c3ccc(O)c(O)c3)cc(=O)c2c1O | -36.9% (inactive)
12 | CCCOCC(O)CC(CC)C(=O)NNC(=S)Nc1ccccc1 (stereo not given) | -138% (active)
13 | C[C@H](NC(=O)c1[nH]cnc1C(=O)Nc1nccs1)c1ccccc1 | -3.71% (inactive)
14 | CCOc1ccc(NC(=O)CSc2nncn2C)cc1 | -83.5% (active)
15 | Cc1c(NC(=O)CN(C)CC(=O)Nc2ccc(F)c(F)c2F)c(=O)n(-c2ccccc2)n1C | -0.594% (inactive)
16 | OCCCN1c2ccccc2Nc2nnc(-c3ccccc3)cc21 | -25.8% (inactive)
17 | COc1ccc(C(=O)NNc2cc(C)nc(NNC(=O)c3ccc(OC)cc3)n2)cc1 | -9.79% (inactive)
18 | O=c1c(/C=N/O)coc2ccc(Cl)cc12 | -11.6% (inactive)
19 | CN1/C(=c2/s/c(=C3/C(=O)N(c4ccccc4)NC3=Nc3ccccc3)n(C)c2=O)C(C)(C)c2ccccc21 | -2.61% (inactive)
20 | Cc1c(C=O)c2ccccn2c1C(=O)c1ccncc1 | 5.63% (inactive)
21 | COCCSc1nnc(NC(=O)CCS(=O)(=O)Cc2ccccc2)s1 | -46.9% (inactive)
22 | CCN1/C(=C\c2ccc3ccccc3[n+]2CC)Sc2cc(C)ccc21 | 32.7% (inactive)
23 | CCC(C(=O)Nc1ccc(C(C)C)cc1)c1ccccc1 (stereo not given) | -30.6% (inactive)
24 | O=C(Nc1ccc(Cl)cc1)c1ccsn1 | -68.3% (inactive)
25 | C#CCOCCOCCOCCNc1nc(N2CCN(C(=O)CCCCCCCCCCNC(=O)[C@H]([C@@H](C)CC)n3cc(CCCCN=C(N)N)nn3)CC2)nc(N2CCN(C(=O)CCCCCCCCCCNC(=O)[C@H](CO)n3cc(CCCSC)nn3)CC2)n1 | 38.5% (inactive)
